Experimental data taken from ChEMBL document CHEMBL3988442, “University of Dundee, Small-Polar-MMV Screening Library” (2021).

What follows are compounds tested against T1, Tyrosyl-tRNA synthetase, putative (Trypanosoma cruzi (strain CL Brener)) (UniProt Q4DSP6) (assay: Trypanosoma cruzi tyrosyl tRNA synthetase (TcYRS) SOP). Conditions: 30 µM.
T1 sequence (whole entry): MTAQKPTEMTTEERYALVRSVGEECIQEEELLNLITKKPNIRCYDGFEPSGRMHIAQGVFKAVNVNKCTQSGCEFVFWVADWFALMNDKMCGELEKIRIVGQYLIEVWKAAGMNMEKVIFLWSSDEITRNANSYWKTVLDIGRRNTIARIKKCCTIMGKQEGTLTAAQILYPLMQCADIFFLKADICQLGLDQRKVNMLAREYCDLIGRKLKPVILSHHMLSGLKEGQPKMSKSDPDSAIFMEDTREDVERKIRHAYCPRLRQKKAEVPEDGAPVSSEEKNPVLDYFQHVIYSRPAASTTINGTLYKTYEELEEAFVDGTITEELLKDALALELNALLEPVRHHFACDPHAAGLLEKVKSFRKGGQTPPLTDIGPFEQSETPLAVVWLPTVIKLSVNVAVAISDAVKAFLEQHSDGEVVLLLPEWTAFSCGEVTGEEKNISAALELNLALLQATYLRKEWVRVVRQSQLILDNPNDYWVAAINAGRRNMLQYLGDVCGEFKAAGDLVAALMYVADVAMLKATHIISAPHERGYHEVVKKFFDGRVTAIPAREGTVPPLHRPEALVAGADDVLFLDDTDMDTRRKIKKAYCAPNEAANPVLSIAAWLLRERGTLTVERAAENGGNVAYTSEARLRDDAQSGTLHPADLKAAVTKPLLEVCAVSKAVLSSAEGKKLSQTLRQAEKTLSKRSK
Assay type: functional
Parameters: scale not given: direction of the effect not stated beside the values

Q: With `O=C(CSc1ccc(F)c(F)c1)NS(=O)(=O)c1ccc2c(c1)OCCO2` as the compound, how does the Percent Effect read?
A: 8.43%

Q: Which Percent Effect does the source give for `CC1COCCN1C(=O)c1cccc(OCc2cscn2)c1` (centres undefined) here?
A: 20.5%

Q: With `Cc1[nH]ccc1C(=O)N1CCCC(c2nccn2Cc2cscn2)C1` (centres undefined) as the compound, how does the Percent Effect read?
A: 17.1%

Q: With `O=C(c1ccc(C(F)(F)F)nc1)N1CCCC(n2cncn2)C1` (centres undefined) as the compound, how does the Percent Effect read?
A: 1.21%

Q: Which Percent Effect does the source give for `Cc1ccc2oc(C(=O)N3CCC(C(=O)N4CCCC4)CC3)cc2n1` here?
A: 18.1%

Q: For `Cc1ccc(N2CCCN(C(=O)c3c(C)oc(C)c3C)CC2)nn1`, which Percent Effect is on record?
A: 15.4%

Q: `CN(c1ccncn1)C1CC2(CCN(C(=O)c3ccsc3)C2)C1` (centres undefined) was tested. Which Percent Effect did it give?
A: 17.5%

Q: `CCc1nc(C2CCCN2C(=O)c2ncoc2CC)no1` (centres undefined) was tested. Which Percent Effect did it give?
A: 8.43%

Q: With `CCc1c(C)nn(CCNC(=O)C2CCCN(C(=O)N(C)C)C2)c1C` (centres undefined) as the compound, how does the Percent Effect read?
A: 14.6%

Q: With `CCn1ncnc1C1CC(=O)NCc2nc3ccccn3c21` (centres undefined) as the compound, how does the Percent Effect read?
A: 9.76%

Q: `Cc1nc(CN2CCCC(CCc3ccc(F)cc3F)C2)c[nH]1` (centres undefined) was tested. Which Percent Effect did it give?
A: 7.32%

Q: For `COc1ccc(C2CC(=O)Nc3c2nc2n3CCCC2)cc1OC` (centres undefined), which Percent Effect is on record?
A: 14.6%

Q: Which Percent Effect does the source give for `O=C(c1cc(Cl)c2c(c1)OCO2)N1CCCC(n2ccnc2)C1` (centres undefined) here?
A: 5.13%

Q: For `Cc1ccccc1N1CC2(CCN(S(=O)(=O)C3CC3)C2)CC1=O` (centres undefined), which Percent Effect is on record?
A: 10%

Q: How did the Percent Effect turn out when `CCc1nc(CN2CCCN(C(=O)COCC3CC3)CC2)cs1` was run?
A: 22.9%

Q: `O=C1CN(Cc2ccc(-c3ccccc3C(=O)O)cc2)CCN1` was tested. Which Percent Effect did it give?
A: 0%

Q: `Cc1cn2c(n1)CCC(NC(=O)c1cc(Br)cn1C)C2` (centres undefined) was tested. Which Percent Effect did it give?
A: 0%

Q: For `COCc1ncc(CN2CCC(Oc3ccccc3OC)CC2)cn1`, which Percent Effect is on record?
A: 14.6%

Q: Which Percent Effect does the source give for `Cn1cc(N2CC3(COCCN(Cc4ccsc4)C3)OCC2=O)cn1` (centres undefined) here?
A: -5.13%

Q: With `CC(C)c1nn(C)c(N2CCOCC2)c1CNCC(=O)N(C)C` as the compound, how does the Percent Effect read?
A: 22.9%

Q: Which Percent Effect does the source give for `CCc1ccsc1C(=O)N1CCN(CC(O)CC)CC1` (centres undefined) here?
A: 21.2%

Q: For `COCCC(=O)N1CCC2(CC1)CC(c1ccccc1)CN(C)C2` (centres undefined), which Percent Effect is on record?
A: 12.2%

Q: How did the Percent Effect turn out when `COc1ccc(CNCc2ccc(N3CCCCC3)nc2)cc1OC` was run?
A: 25.3%

Q: With `Cc1cc(C)n(CC2CCCN2CCc2ccncc2)n1` (centres undefined) as the compound, how does the Percent Effect read?
A: 20.5%

Q: With `COCCc1noc(CN2CCCC2Cn2cc(C)cn2)n1` (centres undefined) as the compound, how does the Percent Effect read?
A: 7.69%

Q: For `CC(NC(=O)N(C)CCCOc1ccc(F)cc1)c1nncn1C` (centres undefined), which Percent Effect is on record?
A: 10.3%

Q: With `CC(Nc1cccc(CN2CCOC2=O)c1)C(=O)Nc1ccccc1F` (centres undefined) as the compound, how does the Percent Effect read?
A: 8.43%

Q: `COc1cccc2c1OCC(C(=O)NC1CCN(S(C)(=O)=O)CC1)C2` (centres undefined) was tested. Which Percent Effect did it give?
A: 17.1%

Q: Which Percent Effect does the source give for `CC(=O)N1CCCC1c1cc(N2CCN(C3CCCC3)CC2)cc(C)n1` (centres undefined) here?
A: 15%

Q: Which Percent Effect does the source give for `Cn1cnc2c1CCN(Cc1ccc(C(=O)N3CCCC3)cc1)C2` here?
A: 20.5%

Q: Which Percent Effect does the source give for `c1csc(CN2CCOCC3(CCN(C4CCOCC4)C3)C2)n1` (centres undefined) here?
A: -2.56%

Q: For `CCN(CC1CCOC1)C(=O)Nc1ccc(-n2cncn2)nc1` (centres undefined), which Percent Effect is on record?
A: 10.8%

Q: `Cn1cc(NC(=O)N2CCC(NS(C)(=O)=O)CC2)ccc1=O` was tested. Which Percent Effect did it give?
A: -13.2%

Q: How did the Percent Effect turn out when `O=C(NCCNC(=O)c1scnc1Cl)c1ccccc1` was run?
A: 17.9%

Q: Which Percent Effect does the source give for `Cc1cc(C(=O)O)cc(S(=O)(=O)Nc2ccc3c(c2)OCO3)c1C` here?
A: 10.8%

Q: `Cc1ccc(-c2cc(CN3CCCC(Cn4cncn4)C3)on2)cc1` (centres undefined) was tested. Which Percent Effect did it give?
A: 4.71%

Q: Which Percent Effect does the source give for `CNc1cncc(C2CCCN2C(=O)c2ccc3oc(C)cc3c2)n1` (centres undefined) here?
A: 7.5%

Q: How did the Percent Effect turn out when `Cc1cc(NC(=O)CN2CCCC2c2noc(C(C)C)n2)n(C)n1` (centres undefined) was run?
A: 5.13%

Q: With `COCCC(=O)N1CCCC2(CCC(=O)N2CCOC)CC1` (centres undefined) as the compound, how does the Percent Effect read?
A: 2.5%
